# Shiga toxin inh: inhibitors of Shiga toxin in Vero cells; inhibition, % at 38.7 µM; 9.2% of 290,000 active; AID 2315; Vero cells, Shiga toxin protein synthesis inhibition reporter; in the data active = inhibition mostly above about 28%, no sharp cut-off; inactive = mostly below about 43%
# Pf growth 48h: inhibits P. falciparum growth in the first generation, 48 h; P. falciparum luciferase growth in erythrocytes, 48 h; Potency, µM (top dose mostly 28.7 µM), actives largely listed as inhibitors; 5.9% of 310,000 active; AID 504832
#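 Parasite viability was followed by luminescence of a genomically integrated firefly luciferase. Cultures held 0.1% parasitemia at 2% hematocrit (final), incubated under 5% CO2 at 37 C.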
# Pf growth 96h: inhibits malaria parasite growth, 96 h; P. falciparum luciferase reporter growth, 96 h; Potency, µM (highest dose often 28.7 µM), actives largely listed as inhibitors; 6.9% of 320,000 active; AID 504834
#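 Compounds incubated with erythrocytes infected by luciferase-expressing P. falciparum (2% hematocrit, 0.05% parasitemia final) for 96 hours, 37 C in 5% CO2. Growth inhibition scored as decreased luciferase luminescence.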
# HCV inh: HCV inhibition; Huh7.5.1 HCVcc-Cre infection, luciferase reporter, 44 h; Potency, µM (doses to about 41.8 µM), usual class: inhibitors; 3.4% of 340,000 active; AID 651820
#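 Seed cells (1,000/well) for 4 h; treat with compound and infect with HCVcc-Cre, moi about 0.5. Incubate 44 h, then detect luciferase activity.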
# HCMV antiviral: blocks human cytomegalovirus replication. 4.5% of 410,000 active. HFF cells, HCMV-luciferase reporter, 72 h; active compounds read low. activity change, negative = inhibition, % at 57.5 µM; in the data active = activity change below about -60%; inconclusive = no clear call, values can overlap the other calls; inactive = above about -39%
#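 Inhibition of viral replication was scored as loss of reporter luminescence in HFFs infected with HCMV-luciferase (MOI 1 PFU/cell) for 72 h; compounds tested at 2 doses, normalized to buffer and Salinomycin controls.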
# Cycloheximide cs: counter-screen hit for Shiga toxin inhibitors, cycloheximide. cell reporter, cycloheximide protein synthesis inhibition counterscreen. max response, %. 12% of 300,000 active; in the data active = max response mostly above about 13%, no sharp cut-off; inactive = mostly below about 14%; note: read at 38.3 µM for the half of the compounds with a filed dose
# Numbers stand for hits; i = inactive; ? = inconclusive; nt = not tested or not shown; [ ] = dose if it differs, or a comment. Shown are actives, neighbours in structure and some others; about 21% of the full set was active somewhere. Unless noted, calls come from the whole dose curve; as a rule, active = well fitted inhibition curve with a large enough effect; inconclusive = small, poorly fitted or top-dose-only effect, or another doubt; inactive = no such curve, though single readings can be large or run the other way.
SMILES,Shiga toxin inh,Pf growth 48h,Pf growth 96h,HCV inh,HCMV antiviral,Cycloheximide cs
N#Cc1nc(COc2ccccc2)oc1N1CCCCC1,83,nt,i,i,i,51
Fc1ccc(-c2noc(-c3ccc4c(c3)CCO4)n2)cc1,76.6,i,i,i,i,55.9
CN(N)c1nc(-c2ccccc2)nnc1C(F)(F)F,i,i,i,i,-104.5,i
C=CCNC(=S)NN=C1CCCCCCC1,i,8.28µM,i[5.75 µM],i,-112.7,i
Cc1ccc(NC(=O)C(Cc2ccccc2)NS(=O)(=O)c2cccs2)cc1Cl (stereo not drawn),nt,nt,nt,nt,i,nt
O=C(CN1CCN(c2ccccn2)CC1)Nc1ccccc1Br,i,5.2µM,?,i,i,i
COc1cccc(NC(=O)Cn2c(=O)n(CCc3ccccc3)c(=O)c3c4c(sc32)CN(C(C)=O)CC4)c1,nt,nt,nt,nt,i,nt
COc1ccc(-c2c(-c3ccc(OC)c(C)c3O)n[nH]c2C)cc1,i,i,12µM,i,?,i
Cc1c(C=N)c(O)n(C)c(=O)c1C#N,i,i,i,i,i,i
O=C(O)/C=C/C(=O)Nc1ccc(Oc2ccccc2)cc1,i,i,i,i,i,i
COCCN(C(=O)C(C)C)c1nnc(-c2ccc(C)cc2)s1,83,i,i,i,i,i
N/C(=N\OC(=O)c1ccccc1Cl)c1ccccn1,i,i,i,i,i,i
CCc1cccc(NC(=S)N2CCC(c3ccccc3)C2)c1 (stereo not drawn),74,i,i,i,i,65
CCCCC(=O)OCc1nc2ccccc2s1,i,i,i,i,i,28
CCN(CC)C(=O)c1ncn2c1C(=O)N[C@@H](C)C2,nt,nt,nt,nt,i,nt
COc1cc2nc(CN(C)Cc3ccc(Cl)cc3)[nH]c(=O)c2cc1OC,i,i,?,i,i,i
Cc1ccccc1NC(=S)Nc1ccc2cn[nH]c2c1,i,i,i,i,i,i
O=C(C1CCN(c2nc(-c3ccccc3)nc3c2CCC3)CC1)N1CCCC1,nt,nt,nt,11.2µM,i,nt
O=C(N/N=C/c1c[nH]c2ccccc12)c1ccc(Cl)cc1,72,i,?,?,i,34
NS(=O)(=O)c1cc2c(cc1Cl)NC(Cc1ccccc1)NS2(=O)=O (stereo not drawn),i,i,?,i,i,i
Cc1ccc(-n2nc3c(N4CCC(C(=O)NCCc5cccs5)CC4)nnc(C)c3c2C)cc1,i,?,i,?,-83,i
CN(C(=O)c1ccco1)c1nc(-c2ccccc2)cs1,36,i,?,i,i,38
CCOc1ccccc1N1CCN(CC(=O)N(C2CCCC2)C2CCS(=O)(=O)C2)CC1 (stereo not drawn),nt,i,i,i,i,nt
Cc1cc(C)cc(C(=O)O/N=C(\N)c2ccc(Br)cc2)c1,i,?,nt,i,i,i
O=C(c1cc2cc(Cl)cc(Cl)c2oc1=O)N1CCOCC1,i,i,8.3µM,?,i,i
SMILES,Shiga toxin inh,Pf growth 48h,Pf growth 96h,HCV inh,HCMV antiviral,Cycloheximide cs
O=c1c2sccc2n(Cc2cc(=O)n3cc(Cl)ccc3n2)c(=O)n1-c1ccccc1,nt,nt,nt,nt,i,nt
CC(CC(=O)Nc1ccc(S(=O)(=O)Nc2ncccn2)cc1)c1ccccc1 (stereo not drawn),i,i,i,i,i,i
Cc1ccc(-c2nc3cc(NC(=O)c4cc(Br)ccc4Cl)ccc3o2)cc1,nt,nt,nt,nt,i,nt
Cc1ccc(S(=O)(=O)NC(=O)C2(C)CCN2C(=O)CC2CCCCC2)nc1 (stereo not drawn),nt,nt,nt,nt,i,nt
COc1cc(OC)c(C2C=C(c3ccc(C)cc3)Nc3c(C(=O)Nc4ccccc4)cnn32)cc1OC (stereo not drawn),nt,nt,nt,nt,i,nt
Cc1c(Cl)cccc1NC(=O)Nc1c(C)n(C)n(-c2ccccc2)c1=O,i,i,i,i,i,i
C=Cn1cc[n+](CC(=O)c2ccc(Br)cc2)c1,i,?,6.6µM,i,i,i
CCCOc1ccc(/C=C2\SC(N)=NC2=O)cc1OC,i,i,i,i,i,i
CC12CCC(C(=O)NCc3ccccc3)(OC1=O)C2(C)C (stereo not drawn),i,i,i,i,i,i
CCC(c1ccc(O)c(O)c1)C(CC)c1ccc(O)c(O)c1 (stereo not drawn),nt,nt,nt,13µM,nt,nt
COc1cccc(NC(=O)CCCCCN2C(=O)[C@@H]3Cc4ccccc4CN3C2=O)c1,i,?,12µM,?,i,i
CCOC(=O)c1c(CN2CCCCC2)n(C)c2ccc(OC)c(S(=O)(=O)c3ccccc3)c12,i,10.4µM,7.38µM,i,i,i
Cc1ccc(N(Cc2ccc(C(=O)NN=C3CCN(C)CC3)cc2)S(C)(=O)=O)cc1C,i,?,i,i,?,i
Cc1ccc(CNC(=O)Cn2c(=O)n(-c3ccc(Cl)cc3)c(=O)c3c(C)c(C)sc32)cc1,nt,nt,nt,nt,i,nt
Oc1ccc(Br)cc1-c1nc2cnccn2c1NC1CCCCC1,i,3.3µM,nt,?,?,i
Cn1c(=O)c2c(nc(NCc3ccccc3)n2Cc2ccc(F)cc2)n(C)c1=O,i,?,14.7µM,i,nt,i
CCOC(=O)C(Cc1ccccc1)(Nc1ccc(OC)cc1)C(O)c1ccc([N+](=O)[O-])cc1 (stereo not drawn),nt,nt,nt,nt,i,nt
COc1ccc(Cn2c(=O)[nH]c3cc(C(=O)N4CCN(c5ccccc5F)CC4)ccc3c2=O)cc1,i,12µM,12µM,?,i,i
c1cc2c(c(NC3=NCCN3)c1)CCCC2,nt,?,11µM,nt,nt,nt
Cn1nnnc1SCCCNCc1ccccc1OCc1ccc(Cl)cc1,nt,nt,nt,nt,i,nt
CC(=O)c1c(C)oc2ccc(O)c(CN3CCOCC3)c12,i,nt,7.38µM,i,i,i
COc1ccc(NC2=C(C(C)=O)C(c3ccccc3)C(C(C)=O)C(C)(O)C2)cc1 (stereo not drawn),i,i,i,i,i,i
Cc1c(C(=O)N2CCC(C)CC2)c(S(=O)(=O)N2CCN(c3ccc(Cl)cc3)CC2)c(C)n1C,nt,nt,nt,nt,i,nt
Cc1cc(C(=O)CN2C(=O)NC3(CCCCC3)C2=O)c(C)n1-c1ccc2c(c1)OCO2,i,?,13.1µM,i,i,i
O=C(CCn1cnc2ccccc2c1=O)Nc1nc(-c2ccc(Br)cc2)cs1,i,i,9.3µM,i,i,i
O=C(c1ccccc1)c1ccc(COC(=O)c2cnccn2)cc1,i,i,?,i,i,i
Cc1ccc2oc(=O)n(Cc3ccc(F)cc3)c2c1,i,i,i,i,nt,i
O=C(COC(=O)Cc1ccc(Cl)cc1)NCc1ccco1,nt,nt,nt,i,i,nt
COc1ccc(NC(=O)CN(C)C(=O)COc2ccccc2Cc2ccccc2)cc1,nt,9.3µM,?,?,?,nt
